Tb PFK inh-1 = T. brucei PFK enzyme inhibition. T. brucei PFK, ADP-Glo luminescence. Potency, µM (doses to about 57.5 µM), hits mostly inhibitors. 0.17% of 330,000 active. AID 485367; note: nearly all actives have a fitted effect of over 60% in size
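1.25 nM PFK with 0.5 mM F6P and 0.1 mM ATP in 0.1 M TEA pH 8.0, 5 mM MgCl2, incubated 45 min at room temperature; ADP measured by ADP-Glo luminescence; compounds titrated up to 57 uM.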
BRCA1 expr up = increases BRCA1 expression. MCF7-BRCA1-FFLuc reporter, luminescence, 48 h; response scale: scaled: vehicle 0%, 10 µM genistein 100%. Potency, µM (highest dose often 46.1 µM), hits mostly activators. 1.1% of 380,000 active. AID 624202; note: nearly all actives have a fitted effect of over 80% in size
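MCF7-BRCA1-FFLuc, 2000 cells/well; 2 h attach, 37 °C/5% CO2; compound 48 h; luciferase substrate 15 min; luminescence end-point. Norm. to genistein 10 microM max activation and DMSO; concentration-response curves fitted.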
VDR inh = vitamin D3 receptor (human) inhibition. P11473. VDR-SRC2-3 peptide fluorescence polarization, 2 h. Potency, µM, hits mostly inhibitors. 0.93% of 400,000 active. AID 504847
Target sequence (P11473 whole entry, looked up): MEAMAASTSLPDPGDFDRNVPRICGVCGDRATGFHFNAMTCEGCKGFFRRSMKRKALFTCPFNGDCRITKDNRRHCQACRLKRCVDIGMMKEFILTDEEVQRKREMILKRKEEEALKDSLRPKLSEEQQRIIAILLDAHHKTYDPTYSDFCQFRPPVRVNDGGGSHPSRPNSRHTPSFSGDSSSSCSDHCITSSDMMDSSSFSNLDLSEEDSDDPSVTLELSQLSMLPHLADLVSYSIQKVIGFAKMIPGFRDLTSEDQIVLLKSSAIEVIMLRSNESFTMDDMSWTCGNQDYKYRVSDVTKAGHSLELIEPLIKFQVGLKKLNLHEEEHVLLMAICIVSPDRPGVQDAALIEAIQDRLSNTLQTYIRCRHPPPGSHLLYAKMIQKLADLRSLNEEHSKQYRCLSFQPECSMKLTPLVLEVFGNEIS
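Compounds are added to VDR with labelled SRC2-3 coactivator peptide and held 2 h at room temperature. Inhibition of the VDR–peptide interaction is then read as a change in fluorescence polarization.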
PLK1 PBD inh = PLK1 (human) polo-box domain binding inhibition; P53350; Plk1 PBD binding of FITC phosphopeptide, fluorescence polarization; Potency, µM, most hits filed as inhibitors; 2.8% of 360,000 active; AID 720504; note: series mostly up to about 57 µM; nearly all actives have a fitted effect of over 65% in size
Tb PFK KinaseGlo = inhibits T. brucei PFK measured by ATP depletion. Tb PFK enzyme, ATP depletion, Kinase-Glo Plus luminescence. Potency, µM (highest dose often 57.5 µM). 47% of 1,100 active. shares compounds with Tb PFK inh-1; calls by dose curve; note: nearly all actives have a fitted effect of over 60% in size
Tb PFK inh-2 = validation of T. brucei phosphofructokinase inhibitors; shares compounds with Tb PFK inh-1; purified T. brucei PFK, ADP-Glo luminescence, 45 min; Potency, µM (highest dose often 57.5 µM), hits mostly inhibitors; 41% of 1,100 active; AID 504637; note: nearly all actives have a fitted effect of over 60% in size
Each line names hits and unclear results; the compound was inactive in the other large screens (follow-up assays come after a bar, where shown). The list is not random: actives were taken first. Their share in the collection is about 3.9%. Unless noted, calls come from the whole dose curve; as a rule, active = well fitted curve in the direction sought with a large enough effect; inconclusive = small, poorly fitted or top-dose-only effect, or another doubt; inactive = no such curve, though single readings can be large; an effect the other way counts as inactive or inconclusive.

CCCNC(=O)Cn1sc2nc(C)cc(C)c2c1=O	Tb PFK inh-1 8.5µM, VDR inh 5µM, PLK1 PBD inh 1.7µM | Tb PFK KinaseGlo inconclusive | Tb PFK inh-2 8.5µM
CC1C=CC(C)C(C(=O)O)C1C(=O)O (centres undefined)	Tb PFK inh-1 inconclusive, PLK1 PBD inh inconclusive | Tb PFK KinaseGlo inconclusive | Tb PFK inh-2 inconclusive
O=C(C1CCN(S(=O)(=O)c2cccnc2)CC1)N1CCN(c2cccc(Cl)c2)CC1	Tb PFK inh-1 21µM | Tb PFK KinaseGlo inconclusive | Tb PFK inh-2 inactive
Cc1ccc(C(=O)NC(=S)Nc2ccc(-c3ccc(CO)o3)cc2)cc1	Tb PFK inh-1 inconclusive, PLK1 PBD inh inconclusive | Tb PFK KinaseGlo inactive | Tb PFK inh-2 inactive
O=C(Nc1ccc(S(=O)(=O)Nc2ccccc2)cc1)C1COc2ccccc2O1 (centres undefined)	Tb PFK inh-1 11µM | Tb PFK KinaseGlo 12µM | Tb PFK inh-2 30µM
CCC(C)C(=O)c1c(O)c(C)c2oc3c(C)c(O)c(C(=O)C(C)CC)c(O)c3c2c1O (centres undefined)	none (no result: Tb PFK inh-1, BRCA1 expr up, PLK1 PBD inh)
CN(C)S(=O)(=O)c1ccc(NC(=O)C2COc3ccccc3O2)cc1 (centres undefined)	Tb PFK inh-1 19µM | Tb PFK KinaseGlo 12µM | Tb PFK inh-2 27µM
Nc1nn2cc(-c3ccccc3)nc2c2ccccc12	Tb PFK inh-1 inconclusive | Tb PFK KinaseGlo inactive | Tb PFK inh-2 inconclusive
N[C@@H](CCCCP(=O)(O)O)C(=O)O	none (no result: Tb PFK inh-1, BRCA1 expr up, PLK1 PBD inh)
CCOC(=O)C1CCCN(C(=O)Cn2sc3nc(C)cc(C)c3c2=O)C1 (centres undefined)	Tb PFK inh-1 1.5µM, VDR inh inconclusive, PLK1 PBD inh 1.5µM | Tb PFK KinaseGlo inconclusive | Tb PFK inh-2 3.8µM
Cc1cc([C@@H]2CCCN2C)on1	none (no result: Tb PFK inh-1, BRCA1 expr up, PLK1 PBD inh)
CCc1ccc(-n2nc(C)c3c2NC(=O)CSC3c2ccc(C(=O)OC)cc2)cc1 (centres undefined)	none (no result: Tb PFK inh-1, BRCA1 expr up, PLK1 PBD inh)
O=C1CCCC2[C@@H]3CCCN4CCC[C@@H](CN12)C34 (some centres undefined)	none (no result: Tb PFK inh-1, BRCA1 expr up, PLK1 PBD inh)
CCn1cc(C(=O)NCc2ccco2)c(=O)c2cc(F)c(N3CCN(C(=O)c4ccco4)CC3)cc21	Tb PFK inh-1 9.5µM | Tb PFK KinaseGlo inconclusive | Tb PFK inh-2 inconclusive
Cc1nc(Cc2nnc(SCC(=O)N3CCN(c4ccc(O)cc4)CC3)o2)cs1	Tb PFK inh-1 inconclusive | Tb PFK KinaseGlo inconclusive | Tb PFK inh-2 inconclusive
CCCN1C(=O)S/C(=C/c2ccc(N3CCOCC3)o2)C1=O	Tb PFK inh-1 inconclusive, VDR inh 89µM | Tb PFK KinaseGlo inactive | Tb PFK inh-2 inactive
O=C(NCc1ccco1)c1ccc2c(=O)n(Cc3ccco3)c(SCC(=O)N3CCCC3)nc2c1	Tb PFK inh-1 inconclusive | Tb PFK KinaseGlo inconclusive | Tb PFK inh-2 inconclusive
CCOC(=O)CC(SP1(=S)OCC2(CCCCC2)CO1)C(=O)OCC (centres undefined)	none (no result: Tb PFK inh-1)
Cc1cccc(Cn2cccc(C(=O)Nc3nc4ccccc4s3)c2=O)c1	none (no result: Tb PFK inh-1, PLK1 PBD inh)
COc1ccc(OC)c(-n2c(O)c(/C=C3\C(C)=Nc4ccccc43)c(=O)[nH]c2=O)c1	PLK1 PBD inh inconclusive
CCn1nc(-c2cccs2)nc2c(=O)n(C)c(=O)nc1-2	none
Fc1cccc(NCc2cn3ccccc3n2)c1	Tb PFK inh-1 12µM, BRCA1 expr up inconclusive | Tb PFK KinaseGlo inconclusive | Tb PFK inh-2 inactive
O=[N+]([O-])c1ccc(N2CCN(C(=S)c3cccc([N+](=O)[O-])c3)CC2)cc1	Tb PFK inh-1 19µM, VDR inh inconclusive, PLK1 PBD inh 2.4µM | Tb PFK KinaseGlo 9.5µM | Tb PFK inh-2 24µM
COc1cc(CC(=O)Nc2nc(-c3ccccc3)c(C(C)=O)s2)cc(OC)c1OC	Tb PFK inh-1 inconclusive | Tb PFK KinaseGlo inconclusive | Tb PFK inh-2 inconclusive
COc1cc2nc(N3CCCN(C)CC3)nc(N(C)C3CCN(C)CC3)c2cc1OC	none (no result: Tb PFK inh-1, VDR inh, PLK1 PBD inh)
O=C(C1CCN(c2ncnc3c2nc2n3CCCCC2)CC1)N1CCN(c2cccc(Cl)c2)CC1	Tb PFK inh-1 9.5µM | Tb PFK KinaseGlo 24µM | Tb PFK inh-2 inconclusive
O=C(OCC(=O)N1CCN(c2cccc(Cl)c2)CC1)c1ccco1	Tb PFK inh-1 21µM | Tb PFK KinaseGlo 24µM | Tb PFK inh-2 inconclusive
O=C(O)[C@@H](c1ccccc1)N1Cc2ccccc2C1=O	Tb PFK inh-1 inconclusive | Tb PFK KinaseGlo inconclusive | Tb PFK inh-2 inconclusive
Clc1ccc2c(c1)CCc1cccnc1C2=C1CCNCC1	VDR inh inconclusive (no result: BRCA1 expr up, PLK1 PBD inh)
